Over roughly 68,000 sequences, “fluorescence intensity (a.u.)” has its median near 9,100; the highest 2% begin near 16,000. The sample as a whole holds a higher share of the highest values than the screen did.
molecular target: OsWRKY34 (Oryza sativa, UniProt Q0JBA9 1-250); experiment: protein-binding microarray (RPBM); PBS, 2% BSA, 51.3 ng/ul salmon testes DNA, 50 uM zinc acetate, 200 nM TF, 25 C, 1 h; high values mean tight binding; conditions: protein: recombinant; tags: N-terminal polyhistidine and DsRed monomer fusion (pET32a); label: CyDye5-dUTP incorporated in the synthesized complementary strand; 3' TTTTT single-stranded linker to array surface; dsDNA, one strand shown
Sequence (Q0JBA9 entry or part of it): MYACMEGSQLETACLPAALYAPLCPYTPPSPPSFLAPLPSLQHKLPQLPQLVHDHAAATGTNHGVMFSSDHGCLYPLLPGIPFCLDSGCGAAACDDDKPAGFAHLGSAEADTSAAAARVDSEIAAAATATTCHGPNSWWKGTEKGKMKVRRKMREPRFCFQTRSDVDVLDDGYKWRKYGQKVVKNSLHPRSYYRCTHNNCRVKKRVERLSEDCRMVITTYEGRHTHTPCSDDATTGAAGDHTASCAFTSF
Procedure, shortened: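 A custom Agilent array was converted to double-stranded form by primer extension with Cy5-dUTP and blocked with 2% BSA. Protein at 200 nM in PBS with 2% BSA, salmon testes DNA and 50 µM zinc acetate was applied for 1 h at 25 °C, followed by washing. The proteins were polyhistidine–DsRed N-terminal fusions of transcription factors, expressed in E. coli BL21-CodonPlus and Ni–NTA-purified. The binding signal is per-feature fluorescence intensity (arbitrary units) from an Axon 4000B scanner.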

Question: How did the binding signal turn out when “GTCCTTTCAGTGTTGCGCTTTTGCTTATTGTAGTTATTGGCGGAGTCACCTAGTGCAG” was run?
Answer: 16300 fluorescence intensity (a.u.)

Question: Which binding signal does the source give for “CATCCAACCATCACACACAGTTAGCATATCAGTAGTCGTTCGGAGTCACCTAGTGCAG” here?
Answer: 8210 fluorescence intensity (a.u.)

Question: With “TCCATCCCGGCCCGGCACTGCACACACGCGCGTAGTACCACGGAGTCACCTAGTGCAG” as the sequence, how does the binding signal read?
Answer: 8130 fluorescence intensity (a.u.)

Question: With “ACTCCTACAGTAGTGACTTGAGTAGCGCTTCTTTTTTCCACGGAGTCACCTAGTGCAG” as the sequence, how does the binding signal read?
Answer: 9440 fluorescence intensity (a.u.)

Question: With “TCTTCGGCCTCTCCGCCTCCGCCATTGACAGCGTTGACCACGGAGTCACCTAGTGCAG” as the sequence, how does the binding signal read?
Answer: 18300 fluorescence intensity (a.u.)

Question: With “AGACCGTTGACTTGACTAGTCCACTCCTCTTTCACACGTACGGAGTCACCTAGTGCAG” as the sequence, how does the binding signal read?
Answer: 12100 fluorescence intensity (a.u.)

Question: “ATGACCGGCCACCACCATTGCCACCGGCCGATCTCCTCTTCGGAGTCACCTAGTGCAG” was tested. Which binding signal did it give?
Answer: 9360 fluorescence intensity (a.u.)

Question: “GCCATTGACAGCGTTGACCAAGTCAGCCGCTCCAGCCTCTCGGAGTCACCTAGTGCAG” was tested. Which binding signal did it give?
Answer: 14200 fluorescence intensity (a.u.)

Question: With “AACTTGAGCGTTGACCGCTTTGACTCCTCTTCTTTCTCCACGGAGTCACCTAGTGCAG” as the sequence, how does the binding signal read?
Answer: 24900 fluorescence intensity (a.u.)

Question: With “GCCACCTTTTGTTCCGCAACCGCAATGATTTCTTCTTCTTCGGAGTCACCTAGTGCAG” as the sequence, how does the binding signal read?
Answer: 14800 fluorescence intensity (a.u.)

Question: Which binding signal does the source give for “GTTTGACATGCAGACTTGATTCTATCACCTATAGCATCTGCGGAGTCACCTAGTGCAG” here?
Answer: 28100 fluorescence intensity (a.u.)

Question: “TAGTGGTGGTCTTGATTCCTGACATAGCAGACGCATCTGACGGAGTCACCTAGTGCAG” was tested. Which binding signal did it give?
Answer: 10500 fluorescence intensity (a.u.)

Question: “TATATATATATATATATATAGATTTATTGACATCTATATGCGGAGTCACCTAGTGCAG” was tested. Which binding signal did it give?
Answer: 9230 fluorescence intensity (a.u.)

Question: Which binding signal does the source give for “TCAGTTTTTGTTTGCAATGTTTGACCACTCGTCTTATTCACGGAGTCACCTAGTGCAG” here?
Answer: 18500 fluorescence intensity (a.u.)

Question: “ATTTTCATTTGGTTGGTGTGGTTATCTCTTTTTTCATTTACGGAGTCACCTAGTGCAG” was tested. Which binding signal did it give?
Answer: 20700 fluorescence intensity (a.u.)

Question: Which binding signal does the source give for “TTCAGTTTTTGCTTGCAACGTTTGACCACTCGTCTTATTCCGGAGTCACCTAGTGCAG” here?
Answer: 15600 fluorescence intensity (a.u.)

Question: Which binding signal does the source give for “TTCTTCATTATCTCTATTTGTGGTGCTATTGGTTTATTTTCGGAGTCACCTAGTGCAG” here?
Answer: 8980 fluorescence intensity (a.u.)

Question: “GGGGTTTCTCATGGGCCAACTATACATTCACACGCGGCCGCGGAGTCACCTAGTGCAG” was tested. Which binding signal did it give?
Answer: 17400 fluorescence intensity (a.u.)

Question: How did the binding signal turn out when “CTGTCGTGTTTCCTCTGATTAGTTCATACAGCATCTGTTACGGAGTCACCTAGTGCAG” was run?
Answer: 17600 fluorescence intensity (a.u.)

Question: Which binding signal does the source give for “TCTTGGTTACATGGTGGTTGGTGTTTCATTCTCTTGTTTTCGGAGTCACCTAGTGCAG” here?
Answer: 10000 fluorescence intensity (a.u.)

Question: Which binding signal does the source give for “TTTACATTCATTTCTCTATACGAGCATGGGCCGCACTATACGGAGTCACCTAGTGCAG” here?
Answer: 9830 fluorescence intensity (a.u.)

Question: For “CTTCCTAACGTTCATATCTCTGTGTTTTTAGTGTGTCATACGGAGTCACCTAGTGCAG”, which binding signal is on record?
Answer: 9860 fluorescence intensity (a.u.)

Question: How did the binding signal turn out when “GAGTTTTTACTTTGTAATGTTTGACCACTCGTCTTATTCACGGAGTCACCTAGTGCAG” was run?
Answer: 8880 fluorescence intensity (a.u.)

Question: “ATCTGATTTTTATTTTCAGCATATGCATCGTTTTCATGTTCGGAGTCACCTAGTGCAG” was tested. Which binding signal did it give?
Answer: 10200 fluorescence intensity (a.u.)

Question: “GGTTTCTTCTCATTCTTCTTTTTTTCCTTTTTTCTACACGCGGAGTCACCTAGTGCAG” was tested. Which binding signal did it give?
Answer: 14000 fluorescence intensity (a.u.)

Question: With “GGCCTAATTATTGCCTTAATTTTTCTCTTTGGTTTTCTCACGGAGTCACCTAGTGCAG” as the sequence, how does the binding signal read?
Answer: 9070 fluorescence intensity (a.u.)

Question: Which binding signal does the source give for “TGAGGGCTGCTGTGCTATTCTTCCTGGACATCTCTGGGTCCGGAGTCACCTAGTGCAG” here?
Answer: 8650 fluorescence intensity (a.u.)

Question: “TTTCTGTTTAACGTCAACCCGGCTGTTTTCGCCCGGTCAACGGAGTCACCTAGTGCAG” was tested. Which binding signal did it give?
Answer: 9040 fluorescence intensity (a.u.)

Question: How did the binding signal turn out when “GCCAAGACGCCCAAAGCACACACTCTCTCTCGCTGTCTTTCGGAGTCACCTAGTGCAG” was run?
Answer: 8490 fluorescence intensity (a.u.)

Question: With “GATTTGATGGATTTGTTGAGAGATATGCTTCTTAAGCCAACGGAGTCACCTAGTGCAG” as the sequence, how does the binding signal read?
Answer: 8300 fluorescence intensity (a.u.)

Question: “CACACCTAGGCCGCCTTTTTCAACCGGGGAGCACACCTTTCGGAGTCACCTAGTGCAG” was tested. Which binding signal did it give?
Answer: 10400 fluorescence intensity (a.u.)

Question: How did the binding signal turn out when “AATATGTACTACTTCCGTTTCAGGTTATAAGACTTTCTAGCGGAGTCACCTAGTGCAG” was run?
Answer: 8400 fluorescence intensity (a.u.)

Question: Which binding signal does the source give for “CGTAGTAATGTCTGAATTCACCGCCTTAATCCTGTCACGACGGAGTCACCTAGTGCAG” here?
Answer: 8450 fluorescence intensity (a.u.)

Question: With “TTTTTCTTTTCTCGCGTACAGCTGGACGCTTCGTTTGCTTCGGAGTCACCTAGTGCAG” as the sequence, how does the binding signal read?
Answer: 11100 fluorescence intensity (a.u.)

Question: For “CCCATCAACCGCCAAAGACTTCCCGCGCGCGTCTACATATCGGAGTCACCTAGTGCAG”, which binding signal is on record?
Answer: 8450 fluorescence intensity (a.u.)

Question: How did the binding signal turn out when “ACCGTCCTCCTCGTCACCCACCAGCTCGACTTCCTCCGCACGGAGTCACCTAGTGCAG” was run?
Answer: 8200 fluorescence intensity (a.u.)

Question: For “GTCAACGATCCGGCGTCTGTTCCACTTCTACCCTCCCATCCGGAGTCACCTAGTGCAG”, which binding signal is on record?
Answer: 8250 fluorescence intensity (a.u.)

Question: Which binding signal does the source give for “TACTGGTTCTACTTGATCTTATTTATCTTTTTATTCTATTCGGAGTCACCTAGTGCAG” here?
Answer: 10100 fluorescence intensity (a.u.)

Question: How did the binding signal turn out when “TCTGCATGATTCCTTGGTTTCTTTTTTTACACATTTACTTCGGAGTCACCTAGTGCAG” was run?
Answer: 10500 fluorescence intensity (a.u.)

Question: For “ATACTCTTGGTTTATCTTTGATTTTGTATATCTTTTTATTCGGAGTCACCTAGTGCAG”, which binding signal is on record?
Answer: 9720 fluorescence intensity (a.u.)

Question: How did the binding signal turn out when “ATTTAGAGTTGACTTTGGTTTATTTTTCATTGAAGTTTATCGGAGTCACCTAGTGCAG” was run?
Answer: 9450 fluorescence intensity (a.u.)

Question: “ACCATCTCTCTCTCTCTCTCTGCATGCATATCTTCTCCTCCGGAGTCACCTAGTGCAG” was tested. Which binding signal did it give?
Answer: 14300 fluorescence intensity (a.u.)

Question: “CCCTTTACTTGATTTTCTGCTGGTTGGTTTATCTTTTATTCGGAGTCACCTAGTGCAG” was tested. Which binding signal did it give?
Answer: 19600 fluorescence intensity (a.u.)

Question: With “CATATGTTTGACCATTCGTCTTATTCAAAAATTTTATTCACGGAGTCACCTAGTGCAG” as the sequence, how does the binding signal read?
Answer: 9660 fluorescence intensity (a.u.)

Question: With “CATCTGTCTCTGGATCTCTGCATATCTCCTCTTCTGTGATCGGAGTCACCTAGTGCAG” as the sequence, how does the binding signal read?
Answer: 17200 fluorescence intensity (a.u.)

Question: Which binding signal does the source give for “CTGGATCTCCTCTCTCTCTCTCTCTCTCTGTCCTTCTTCTCGGAGTCACCTAGTGCAG” here?
Answer: 10800 fluorescence intensity (a.u.)

Question: For “CTGTTGACTTTTTCTTATATGTTTGACCATTCGTCTTATTCGGAGTCACCTAGTGCAG”, which binding signal is on record?
Answer: 24600 fluorescence intensity (a.u.)

— article PMC7819943, “Rice protein-binding microarrays: a tool to detect cis-acting elements near promoter regions in rice”
